Measurements published in PubChem BioAssay AID540253 (National Center for Advancing Translational Sciences (NCATS), 2011).
About 240 (0.071%) of roughly 340,000 compounds were called active. The call rests on the fitted dose curve. The full list was thinned out, with actives kept by preference.

molecular target: Snurportin-1 (Homo sapiens) + GTP-binding nuclear protein Ran (Homo sapiens) + Importin subunit beta-1 (Homo sapiens) (UniProt O95149+P62826+Q14974); test: qHTS Assay for Inhibitors of RanGTP induced Rango (Ran-regulated importin-beta cargo) - Importin beta complex dissociation; settings: Biochemical FRET Rango-importin beta; series mostly up to 46.1 µM; activity change, negative = inhibition: at the top concentration; further: nearly all actives have a fitted effect of over 45% in size; on activity change, negative = inhibition: % of control where 0% means no effect
Source text: NIH Molecular Libraries Probe Production Centers Network [MLPCN] NIH Chemical Genomics Center [NCGC] MLPCN Grant: R03 MH090808-01A1 Assay Submitter (PI): Petr Kalab NCGC Assay Overview: The small GTPase Ran regulates transport of macromolecules between the nucleus and the cytoplasm (nuclear transport) and has important functions in mitotic spindle assembly, nuclear envelope (NE) formation and nuclear pore complex (NPC) assembly. RanGTP gradient is thought to promote spindle assembly by providing a spatial clue to microtubule nucleation and Aurora A activation. Because the localized release and binding of importin alpha cargos relays this spatial clue to SAFs, inhibitors of the Rango - importin beta complex can then be used in further understanding their role in cell cycle specifically in mitosis progression. […] Activation of Aurora A has been linked to different types of cancer and a number of Aurora kinase inhibitors are being developed as potential canter therapeutics; therefore, identified inhibitors of this complex could be developed into potential anti-mitotic probes for cancer treatment. Purified recombinant proteins Rango - importin beta and RanGTP-RCC1 stock premixes were provided by the assay submitter. The assay used a fluorescence resonance energy transfer (FRET) Rango biosensor that contains the IBB of human snurportin 1 flanked by yellow fluorescent protein (EYFP) at the amino terminus and cerulean CFP10 at the carboxy terminus. […] RanGTP binding to the complex (in the presence of RCC1) releases the Rango from the complex. The flexibility of the IBB in the freed Rango allows the donor - acceptor fluorophores to interact, resulting in a high FRET signal. Inhibitors will therefore be identified based on the ability to interfere with the FRET signal increase. DMSO treated and no RanGTP-RCC1 (buffer only) wells were used as negative and positive controls respectively. FRET readings were obtained at two time points. FRET reading prior to importin beta addition (pre-read) were used flag potential compound interference; FRET reading after importin beta addition (post-read) were used to identify inhibitors.
NCGC Assay Protocol Summary: Two and a half uL/well of Rango- importin beta premix solution (0.1 uM Rango, 0.25 uM importin beta, 1x PBS, 1mM DTT, 0.02% Tween-20, 0.1% BSA final concentrations) was dispensed into 1536-well assay plates (Greiner, solid black medium-binding plates) with Aurora Discovery BioRAPTR Flying Reagent Dispenser (FRD; Beckton-Dickenson). Compound solution (23 nL) was transferred to the assay plate using Kalypsys pin tool equipped with a 1536-pin tool and incubated at room temperature for 5 min followed by a FRET pre-read using the PerkinElmer Envision plate reader. Two and a half uL/well of RanGTP-RCC1 premix solution (0.6 uM Ran, 2mM GTP, 0.2 uM RCC1, 1x PBS, 1mM DTT, 0.02% Tween-20, 0.1% BSA final concentrations) were then added and incubated at room temperature giving a final reaction volume of 5uL. After 45min FRET post-read was obtained via the Envision plate reader using the same optics and settings as the pre-read (CFP/YFP optimized dual optical module D450/D505; excitation mirror CFP 430/24 nm; and emission filters CFP 486/10 nm and YFP 530/10 nm).
Potency means the concentration at half of the fitted maximal effect.

Activity change, negative = inhibition, inactive:
CC(C)=CCc1ccc(O)c(=O)cc1C(C)C -24.9%
O=C(Cc1ccc(NC(=O)C2CCCN(C(=O)CCc3ccccc3)C2)cc1)Nc1ccc(C(=O)N2CCOCC2)cc1 (centres undefined) -14.9%
COc1ccc(C(=O)Nc2cccc(/C=C(/CCC(=O)O)c3nc4ccccc4s3)c2)cc1 11.4%
O=C1CC(C(=O)O)NC(=S)N1 (centres undefined) -1.44%
O=C(CC1CCCCC1)NCc1ccco1 -9.28%
Nc1cc2c(cc1Br)-c1ccc(F)cc1C2=O -2.67%
COC[C@@H]1NS(=O)(=O)c2ccc(Br)cc2O[C@H]1c1ccccc1 6.09%
CCc1nnc(NC(=O)c2cc(S(=O)(=O)N3CCN(CC)CC3)ccc2Cl)s1 -2.92%
CC(C)(C)c1nnc2sc(SCC(O)=C(C#N)c3nc4ccccc4[nH]3)nn2c1=O -17.3%
CCCC(O)(c1ccccc1)C(c1ccccc1)c1ccccn1 (centres undefined) 4.52%
Cc1nc(N)nc(SCc2ccc([N+](=O)[O-])cc2)c1N -1.08%
CSc1ncnc2c1ncn2CC(=O)C1CCC2C3CCC4=CC(=O)CCC4(C)C3CCC12C (centres undefined) -2%
CSCCC(NS(=O)(=O)c1ccc(C)cc1)C(=O)N(C)CC(=O)Nc1ccccc1Br (centres undefined) -5.32%
CC1CN(Cc2ccco2)C(=S)N(c2ccccc2)C1=O (centres undefined) 0.667%
O=c1oc2ccccc2c(=O)c2ccccc12 -1.68%
O=C(NNC(=O)C1CCCC1)c1ccc(F)cc1 -12.5%
O=C(NCC1CCCCC1)NCC1CCCCC1 -4.77%
COC1=NC2=NCCN2C(OC)=N1 0.279%
O=C(Cc1ccc(NC(=O)C2CCCN(C(=O)C3CCCCC3)C2)cc1)Nc1cccc(C(=O)N2CCCCC2)c1 (centres undefined) -0.0587%
COc1cccc2c1C(=O)c1c(O)c3c(c(O)c1C2=O)CC(O)(C(C)=NNC(=O)c1ccc(Cl)c(Cl)c1)CC3OC1CC(N)C(O)C(C)O1 (centres undefined) 8.77%
CCc1ccc(C(=O)C(C)OC(=O)CN2C(=O)NC3(CCCC3)C2=O)cc1 (centres undefined) 9.43%
O=C(NCCc1ccccc1)c1c[nH]c2ccc(F)cc2c1=O 5.88%
O=C(c1cccc(S(=O)(=O)N2CCCCCC2)c1)N1CCN(Cc2ccccc2)CC1 0.329%
CN(CCc1ccccc1)C(=O)c1cccc(NC(=O)Cc2cccc(NC(=O)C3CCCN(C(=O)C4CCC4)C3)c2)c1 (centres undefined) -5.32%
O=[N+]([O-])c1cccc(C=NN=Cc2ccccc2O)c1 12.1%
Cc1nc2ccc(N)nc2nc1C -10.7%
Nc1ccc2c(c1)C(=Cc1cccnc1)c1ccccc1-2 -0.303%
CC(=O)OCC(=O)C1(O)CCC2C3CC(C)C4=CC(=O)CCC4(C)C3C(O)CC21C (centres undefined) -18.3%
Cc1cc(OCCCC(=O)Nc2cc(S(=O)(=O)N3CCOCC3)ccc2N2CCOCC2)ccc1Cl 0.551%
CSCCC(NC(=O)COc1ccccc1)C(=O)N1CCN(c2cccc(C(F)(F)F)c2)CC1 (centres undefined) 6.27%
COC(=O)Cc1c(-c2[nH]c3ccccc3c2CC(=O)OC)[nH]c2ccccc12 -26.3%
O=C(Nc1ccccc1)Oc1cccc2cccnc12 0.533%
CC(=O)c1cccc(-c2ccc(CN3C(CC(C)C)C(=O)N(Cc4cn(CC5CCCCC5)nn4)CCS3(=O)=O)cc2)c1 (centres undefined) 5.63%
Cc1onc(-c2c(F)cccc2Cl)c1C(=O)Nc1cccc(S(=O)(=O)N2CCCCC2)c1 4.01%
COc1ccc2oc(N)nc2c1 -10.7%
O=C(CC(=O)c1cccnc1)c1ccccc1 -9.8%
CN(C(=O)c1cccc(NC(=O)Cc2ccc(NC(=O)C3CCCN(C(=O)C4CC4)C3)cc2)c1)C1CC1 (centres undefined) -9.52%
CCN(CC)S(=O)(=O)c1cccc(NC(=O)c2ccc(S(=O)(=O)N3CCCC3)cc2)c1 -1.05%
COc1ccccc1C(=O)c1ccccc1C(=O)c1ccccc1 6.28%
COc1ccc(N)c(C)c1 -6.1%
CN(C(=O)c1cccc(NC(=O)Cc2ccc(NC(=O)C3CCCN(C(=O)C4CCCC4)C3)cc2)c1)C1CCC1 (centres undefined) 4.82%
C[C@@H]1ON(C)[C@H]2C[C@H]3c4cc(N5CCN(C)CC5)ccc4CCN3C(=O)[C@@H]12 -18.3%
O=C(Cc1ccc([N+](=O)[O-])cc1)NCCc1ccc2c(c1)OCO2 12.1%
CC(C)Sc1nc(N)nc2c1ncn2C1OC(CO)C(O)C1O (centres undefined) 0.224%
O=S1(=O)CCOC[C@H](Cc2ccccc2)N1Cc1ccccc1Br -14.1%
O=C1C(=O)N(c2ccccc2)C(c2ccccc2)C1c1ccccc1 (centres undefined) -1.36%
CC(=NNC(=S)N1CCCCCC1)c1ccccn1 -12.1%
CC(C)(C)C(=O)Nc1cccc(-c2ccc[nH]2)n1 -8.04%
Cc1cc(NC(=O)C(C)SCC(=O)Nc2cccc(S(=O)(=O)N3CCCCCC3)c2)no1 (centres undefined) -9.26%
O=C(NN=Cc1ccccc1O)NN=Cc1ccccc1O 25.5%
NC1=NOC(=O)C1C1CCCCC1 (centres undefined) 41.4%
COC1=CC(=O)OC(C)(c2ccccc2)C1 (centres undefined) -0.43%
CCC(C)C1(C2CCCC2)NC(=O)NC1=O (centres undefined) -4.04%
Cc1cccc(CC2(O)C(=O)Nc3ccccc32)n1 (centres undefined) 16.1%
CCOC(=O)C(CO)NC(=O)C1(NC(C)=O)CCCC1 (centres undefined) -19%
CC1C(C)N(C(=O)CCl)c2ccccc2N1C(=O)CCl (centres undefined) -12.9%
CCCN(CCC)S(=O)(=O)c1cc2c(cc1Br)CCN2C(=O)CC -8.15%
Cc1ccc(S(=O)(=O)N2CCN(C(=O)c3cc(S(=O)(=O)N4CCOCC4)ccc3F)CC2)cc1 6.87%
CSCCC(NC(=O)COc1ccccc1)C(=O)OCc1ccc(Cl)cc1 (centres undefined) 18.7%
C[n+]1cccc(C(=O)O)c1 10.9%
O=C(NNC(=O)c1ccccc1O)c1ccccc1O 0.604%
O=C(CCCCCN1C(=O)c2cccc3cccc(c23)C1=O)NCc1ccco1 4.95%
CCC(=O)N1CCc2cc(Br)c(S(=O)(=O)NCCN3CCCCC3CC)cc21 (centres undefined) -5.08%
CN1CCC(N(C)C(=O)c2ccc(Cl)c(S(=O)(=O)Nc3ccc(Cl)cc3)c2)CC1 8.88%
CN(CCc1ccccc1)C(=O)c1cccc(NC(=O)Cc2cccc(NC(=O)C3CCCN(C(=O)CCc4ccccc4)C3)c2)c1 (centres undefined) -6.42%
Cc1ccc(-c2csc(C(C#N)=C(O)CN3CCN(C(=O)c4ccco4)CC3)n2)cc1 2.16%
CCOC(=O)N(Cc1ccccc1)C1CC1 -14.1%
COc1cc2c(cc1OC)C1C(=O)c3cc(OS(C)(=O)=O)c(OC)cc3C1N(C)C2=O (centres undefined) 15.9%
O=C(OCCOc1ccccc1Cl)c1cc(S(=O)(=O)N2CCCCC2)ccc1N1CCOCC1 -8.97%
Cc1nc(N)nc(Cl)c1CCC1OCCO1 18.9%
Nc1ccc2c(c1)C(O)c1ccc(Cl)cc1-2 (centres undefined) 12%
CCOc1ccccc1NC(=S)C(=C([O-])c1ccc2c(c1)OCCO2)[n+]1ccc(CC)cc1 7.69%
CC(C)c1cc(N=O)cc(C(C)C)c1O 16.3%
Cn1cc(C2OC(=O)c3ccccc32)c2ccccc21 (centres undefined) -1.39%
NC(=S)NN=C1CCCC(C(F)(F)F)C1 (centres undefined) -1.47%
COc1ccccc1N(CC(=O)Nc1c(C)n(C)n(-c2ccccc2)c1=O)S(=O)(=O)c1ccccc1 15.2%
CC(=O)CSc1nc(CCc2ccccc2)c(C#N)c(=O)[nH]1 -1.86%
CC1CCCN(C(=O)Cn2c(=O)oc3cc(S(=O)(=O)N4CCCCC4C)ccc32)C1 (centres undefined) -5.13%
Cn1c(=S)sc2ccc3ccccc3c21 -3.6%
CCCN(C(=O)COC(=O)CNS(=O)(=O)c1ccc(NC(C)=O)cc1)C1CCS(=O)(=O)C1 (centres undefined) -7.66%
Nc1ncnc2c1cnn2C1CC(O)C(CO)O1 (centres undefined) 0.102%
Cc1ccc(OCCNC(=O)c2cccc(S(=O)(=O)N3CCN(Cc4ccccc4)CC3)c2)cc1 1.12%
COc1ccc(CCNC(=O)c2ccc(NC(=O)CC3SC(N4CCCCC4)=NC3=O)cc2)cc1OC (centres undefined) 19.5%
CC(NC(=O)c1ccccc1)C(=O)OCC(=O)Nc1cccc(S(=O)(=O)N2CCCC2)c1 (centres undefined) 4.12%
O=C1CC[C@@H]2CC3(C[C@@H]4CCN1[C@H]24)Nc1cc([N+](=O)[O-])ccc1NC3=NC1CCCCC1 (some centres undefined) -11.5%
Cc1ccc(/C=C/C(=O)Nc2ccc([N+](=O)[O-])c(NC(=O)/C=C/c3ccc(C)o3)c2)o1 4.02%
CN(C(=O)c1cccc(NC(=O)Cc2cccc(NC(=O)C3CCCN(C(=O)C4CC4)C3)c2)c1)C1CCC1 (centres undefined) 9.2%
COc1ccc2c(c1)C(=O)CC(c1ccccc1)O2 (centres undefined) -4%
CN(C)CCNC(=O)c1ccc(Cl)c2cc3ccccc3nc12 -25.3%
CCC1([N+](=O)[O-])COC(c2ccc(C(C)C)cc2)OC1 (centres undefined) 4.48%
CC(C)CN1CC(C)C(=O)N(c2ccccc2)C1=S (centres undefined) 0.708%
CCOC(=O)C1CCCN(C(=O)C2CCN(S(=O)(=O)c3ccc(Cl)c(C(F)(F)F)c3)CC2)C1 (centres undefined) 8.65%
Cc1cccc(NS(=O)(=O)c2ccc([N+](=O)[O-])cc2)n1 -2.17%
C[C@@H]1NS(=O)(=O)c2cc(Cl)ccc2O[C@@H]1c1ccccc1 7.4%
CCCCN(C(=O)CSCc1ccc(C)cc1)c1c(N)n(Cc2ccccc2)c(=O)[nH]c1=O -5.98%
O=C1/C(=C\c2ccc([N+](=O)[O-])cc2)CS(=O)(=O)C/C1=C/c1ccc([N+](=O)[O-])cc1 -1.03%

Potency, active:
Cc1nc2ccccc2nc(=O)c1NNc1ccc([N+](=O)[O-])cc1 14.6 µM [inconclusive]
CC(=O)Oc1ccc2c(C)c(CC(C)O)c(=O)oc2c1 (centres undefined) 9.2 µM [inconclusive]
O=C(/C=C/c1ccc([N+](=O)[O-])o1)NNC(=O)c1ccc(F)cc1 20.6 µM [inhibitor]
